Measured values as given in PubChem BioAssay (NCATS).
Records with an inconclusive call do not appear. Activity calls are given as the source filed them. Unless noted, calls come from the whole dose curve; as a rule, active = well fitted curve in the direction sought with a large enough effect; inconclusive = small, poorly fitted or top-dose-only effect, or another doubt; inactive = no such curve, though single readings can be large; an effect the other way counts as inactive or inconclusive.

Columns and labels:
[1] = biological target: Lysosomal acid glucosylceramidase (Homo sapiens) (UniProt P04062); test: Glucocerebrosidase-p2 (AID 348; in the data active = potency below about 10 µM; note: potency is the fitted concentration of half-maximal effect); conditions: purified GBA, blue fluorogenic substrate, 40 min
Sequence of Lysosomal acid glucosylceramidase (Homo sapiens) (P04062 whole entry, looked up): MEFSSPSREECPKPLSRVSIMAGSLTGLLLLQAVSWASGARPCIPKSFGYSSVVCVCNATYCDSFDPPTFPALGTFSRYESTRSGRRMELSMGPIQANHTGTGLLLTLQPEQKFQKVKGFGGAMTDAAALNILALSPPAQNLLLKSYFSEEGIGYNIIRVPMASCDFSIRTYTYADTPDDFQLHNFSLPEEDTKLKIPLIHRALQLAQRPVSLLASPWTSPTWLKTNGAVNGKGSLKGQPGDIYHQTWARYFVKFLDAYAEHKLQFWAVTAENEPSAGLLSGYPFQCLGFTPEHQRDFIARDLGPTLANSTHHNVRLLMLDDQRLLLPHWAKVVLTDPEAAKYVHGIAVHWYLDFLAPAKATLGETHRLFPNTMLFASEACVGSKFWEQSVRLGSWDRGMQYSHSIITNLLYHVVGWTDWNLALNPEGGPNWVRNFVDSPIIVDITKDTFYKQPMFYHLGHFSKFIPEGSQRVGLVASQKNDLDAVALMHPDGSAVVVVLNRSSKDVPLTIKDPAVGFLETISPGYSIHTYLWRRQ
How it was run: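 Normal human glucocerebrosidase (0.2 nM) with blue fluorogenic substrate (80 uM final) in citrate/phosphate pH 5.9 with 10mM sodium taurocholate, 0.01% tween-20; 40 min RT, NaOH/glycine stop; fluorescence Ex 365/Em 440; AC50 from a titration from 0.6 nM upwards.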

[2] = AP1 Signaling Pathway (AID 357; active = well fitted curve in either direction with a large enough effect, not every such curve was filed as active;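 note: ME-180 reporter cells stimulated with EGF at its EC50 level; % is set by controls: 0 for no effect and ±100 for the full control effect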); conditions: ME-180 AP-1-bla reporter, EGF-induced, beta-lactamase ratio, 5 h; at 7.69 µM (top of the series) unless noted
How it was run: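 Cells are seeded overnight, exposed to compound titrations and an EC50 level of EGF for 5 hours at 37 °C, then loaded with CCF4 dye for 2.5 hours. Beta-lactamase activity under the AP-1 element is read as a blue/green ratio.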

[3] = biological target: Cytochrome P450 1A2 (Homo sapiens) (UniProt P05177); test: p450-cyp1a2 (AID 410; calls by dose curve; note: potency is the fitted concentration of half-maximal effect;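 for activity change, negative = inhibition: -100% = full effect of reference inhibitor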); conditions: recombinant CYP1A2, luciferin-ME demethylation, luminescence; series mostly up to 57 µM
Sequence of Cytochrome P450 1A2 (Homo sapiens) (P05177 whole entry, looked up): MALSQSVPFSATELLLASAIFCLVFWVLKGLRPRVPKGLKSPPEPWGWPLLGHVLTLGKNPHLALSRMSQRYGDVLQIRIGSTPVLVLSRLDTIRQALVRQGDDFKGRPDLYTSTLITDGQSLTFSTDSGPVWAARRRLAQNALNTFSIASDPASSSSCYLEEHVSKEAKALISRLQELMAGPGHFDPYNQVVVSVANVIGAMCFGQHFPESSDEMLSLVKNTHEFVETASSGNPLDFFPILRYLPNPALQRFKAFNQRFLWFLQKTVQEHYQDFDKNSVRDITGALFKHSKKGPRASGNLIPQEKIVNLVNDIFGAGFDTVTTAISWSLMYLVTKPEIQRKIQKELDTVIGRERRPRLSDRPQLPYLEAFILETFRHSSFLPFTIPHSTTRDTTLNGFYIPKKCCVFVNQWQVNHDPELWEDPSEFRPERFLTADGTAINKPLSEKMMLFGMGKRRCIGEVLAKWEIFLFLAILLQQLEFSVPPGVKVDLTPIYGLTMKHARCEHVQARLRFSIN
How it was run: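 O-Demethylation of luciferin 6' methyl ether by human CYP1A2 is monitored as luciferase luminescence. Substrate sits at Km (100uM); enzyme is 20nM. Values are scaled to 57 uM furafylline as maximal inhibition.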

[4] = NFAT Signaling Pathway (AID 444; active = well fitted curve in either direction with a large enough effect, not every such curve was filed as active;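 note: carbachol stimulus at about its EC50 of 1 µM final; % is set by controls: 0 for no effect and ±100 for the full control effect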); conditions: Jurkat NFAT-bla M1, carbachol, beta-lactamase ratio, 5 h; at 7.69 µM (top of the series) unless noted
How it was run: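 Jurkat cells carrying an NFAT-driven β-lactamase reporter and co-transfected muscarinic M1 receptor were treated with compound plus carbachol (1 uM final, an EC50 level) for 5 h at 37 °C. CCF4 loading followed for 1 h at RT; 460/530 nm ratio gave %activity.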

[5] = biological target: Glucocorticoid receptor (Homo sapiens) (UniProt P04150); test: GR-GFP Redistribution (AID 450;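 active = compounds whose dose series gives a full or clear partial fitted curve of increased nuclear translocation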; note: potency is the fitted concentration of half-maximal effect); conditions: U2OS GR-GFP nuclear translocation, laser cytometry, 2 h
Sequence of Glucocorticoid receptor (Homo sapiens) (P04150 whole entry, looked up, the tested form may be a part): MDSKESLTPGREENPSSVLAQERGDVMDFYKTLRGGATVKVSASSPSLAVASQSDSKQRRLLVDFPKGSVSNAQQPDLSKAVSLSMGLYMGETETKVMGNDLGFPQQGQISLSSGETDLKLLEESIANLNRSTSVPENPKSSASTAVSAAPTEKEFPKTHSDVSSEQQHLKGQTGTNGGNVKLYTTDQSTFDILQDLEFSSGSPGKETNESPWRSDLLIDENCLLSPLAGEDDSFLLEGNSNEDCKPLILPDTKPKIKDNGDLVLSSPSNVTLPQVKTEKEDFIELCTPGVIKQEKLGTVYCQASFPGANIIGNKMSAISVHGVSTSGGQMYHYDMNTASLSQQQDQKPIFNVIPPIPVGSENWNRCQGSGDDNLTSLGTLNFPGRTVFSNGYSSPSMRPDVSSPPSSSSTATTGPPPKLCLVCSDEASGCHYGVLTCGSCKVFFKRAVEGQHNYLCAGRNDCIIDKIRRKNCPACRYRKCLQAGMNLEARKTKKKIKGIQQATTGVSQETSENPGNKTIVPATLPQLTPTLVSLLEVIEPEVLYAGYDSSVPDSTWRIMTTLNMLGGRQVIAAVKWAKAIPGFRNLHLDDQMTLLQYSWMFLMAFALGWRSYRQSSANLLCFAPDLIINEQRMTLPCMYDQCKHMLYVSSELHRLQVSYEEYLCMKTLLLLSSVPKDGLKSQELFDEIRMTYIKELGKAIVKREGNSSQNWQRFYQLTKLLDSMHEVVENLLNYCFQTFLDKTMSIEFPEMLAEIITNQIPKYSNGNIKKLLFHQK

[6] = biological target: Glucocorticoid receptor (Homo sapiens) (UniProt P04150); test: GR-EFC Redistribution (AID 451; calls by dose curve; note: potency is the fitted concentration of half-maximal effect); conditions: CHO-K1 GR-EFC translocation, beta-gal luminescence, 2 h
How it was run: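 CHO-K1 cells stably expressing nuclear-localized β-gal enzyme acceptor and GR fused C-terminally to the enzyme donor fragment; ligand-driven nuclear translocation restores β-gal by complementation. Compounds titrated up to 46 uM final, 2 h at 37 °C; luminescence read.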

[7] = biological target: Mitogen-activated protein kinase 10 (Mus musculus) (UniProt Q61831); test: JNK3 AlphaScreen Assay (AID 530; active = well fitted curve in either direction with a large enough effect, not every such curve was filed as active;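 note: kinase came from lysate of stimulated human HepG2 cells; signal reports phosphorylation of biotinylated GST-cJun 1-79 at Ser73 with 10 µM ATP; % is set by controls: 0 for no effect and ±100 for the full control effect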); conditions: JNK3 lysate, c-Jun phosphorylation; series mostly up to 57.1 µM
How it was run: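 Phosphorylation of biotinylated GST-cJun(1-79) at Ser73 is measured by AlphaScreen proximity luminescence. Enzyme is JNK3 in HepG2 lysates activated with interleukin-1beta and tumor necrosis factor alpha; ATP is 10 uM final.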

[8] = biological target: 3',5'-cyclic-AMP phosphodiesterase 4B (Homo sapiens) (UniProt Q07343); test: qHTS Assay for Inhibitors of PDE-IV (AID 607; active = well fitted activation curve with a large enough effect in the main read-out, with a control signal flat, not every such curve was filed as active; note: % of control where 0% means no effect); conditions: HEK293 ACTOne CNG channel cells, membrane potential fluorescence; series mostly up to 22.9 µM
Sequence of 3',5'-cyclic-AMP phosphodiesterase 4B (Homo sapiens) (Q07343 whole entry, looked up): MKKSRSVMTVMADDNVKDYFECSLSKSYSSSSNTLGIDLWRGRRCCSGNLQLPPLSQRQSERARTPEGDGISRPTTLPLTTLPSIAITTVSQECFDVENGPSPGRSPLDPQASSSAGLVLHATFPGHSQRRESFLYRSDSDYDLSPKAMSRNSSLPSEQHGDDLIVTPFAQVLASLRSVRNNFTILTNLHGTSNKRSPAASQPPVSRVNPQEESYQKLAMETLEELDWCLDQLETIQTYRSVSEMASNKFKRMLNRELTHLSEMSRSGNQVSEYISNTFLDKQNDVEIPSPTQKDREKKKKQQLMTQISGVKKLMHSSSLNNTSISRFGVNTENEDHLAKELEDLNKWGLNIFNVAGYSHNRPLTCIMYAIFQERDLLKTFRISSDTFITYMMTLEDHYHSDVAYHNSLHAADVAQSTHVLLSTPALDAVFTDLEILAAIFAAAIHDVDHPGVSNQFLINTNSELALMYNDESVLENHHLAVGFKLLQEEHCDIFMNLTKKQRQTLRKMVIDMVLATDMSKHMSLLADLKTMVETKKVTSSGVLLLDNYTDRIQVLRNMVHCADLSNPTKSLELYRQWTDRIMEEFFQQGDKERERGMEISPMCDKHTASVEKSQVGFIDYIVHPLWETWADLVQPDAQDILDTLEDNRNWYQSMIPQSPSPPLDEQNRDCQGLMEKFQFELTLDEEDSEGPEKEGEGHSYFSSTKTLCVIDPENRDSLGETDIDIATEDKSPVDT
How it was run: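 The readout is membrane depolarisation from a cAMP-sensing CNG channel, detected with a potential dye at ex 535/em 590. Cells were HEK293-derived (endogenous PDE-IV) at 1000 cells/well, titrated up to 22.9 uM final.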

[9] = biological target: Cytochrome P450 3A4 (Homo sapiens) (UniProt P08684); test: qHTS Assay for Activators of Cytochrome P450 3A4 (AID 885); conditions: recombinant CYP3A4, Luciferin-PPXE luminescence, 60 min; series mostly up to 57.1 µM; note: nearly all actives have a fitted effect of over 65% in size
Sequence of Cytochrome P450 3A4 (Homo sapiens) (P08684 whole entry, looked up): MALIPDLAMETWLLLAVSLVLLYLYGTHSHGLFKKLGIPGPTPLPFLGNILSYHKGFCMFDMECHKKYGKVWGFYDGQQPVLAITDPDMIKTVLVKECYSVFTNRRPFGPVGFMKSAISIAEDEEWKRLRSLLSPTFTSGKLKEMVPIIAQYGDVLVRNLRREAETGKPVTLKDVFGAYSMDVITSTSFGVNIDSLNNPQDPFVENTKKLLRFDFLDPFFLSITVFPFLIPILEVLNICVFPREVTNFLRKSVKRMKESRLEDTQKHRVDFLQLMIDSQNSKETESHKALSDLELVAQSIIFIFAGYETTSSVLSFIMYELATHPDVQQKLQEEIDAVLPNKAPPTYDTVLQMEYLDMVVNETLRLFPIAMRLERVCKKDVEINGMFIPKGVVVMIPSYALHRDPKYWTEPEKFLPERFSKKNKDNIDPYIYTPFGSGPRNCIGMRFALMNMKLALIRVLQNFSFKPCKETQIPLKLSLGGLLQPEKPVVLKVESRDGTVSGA
How it was run: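 Activators are scored by enhanced luminescence from CYP3A4 conversion of luciferin-PPXE (25uM, equal to KM) to luciferin, after 60 min at RT with an NADPH-regenerating system.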

[10] = qHTS Assay for Lipid Storage Modulators (AID 1519; calls by dose curve); conditions: Drosophila S3 cells, BODIPY lipid droplet/cell ratio, laser cytometry, cells loaded with oleic acid; for activity change, negative = inhibition: at 57.5 µM (top of the series)
How it was run: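 Cells seeded at 5,000 per well were treated with compounds over a concentration series and loaded with oleic acid (400 uM, as added). Lipid droplet fluorescence (488 nm excitation, 500-530 nm channel) was read by laser-scanning cytometry and normalized to 20 uM Triacsin C.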

[11] = biological target: Dual specificity protein kinase CLK4 (Homo sapiens) (UniProt Q9HAZ1); test: qHTS Assay for Inhibitors of CDC-like Kinase 4 (Kinase-Glo Assay) (AID 1770); conditions: recombinant Clk4, Kinase-Glo ATP depletion luminescence; series mostly up to 66.7 µM; note: nearly all actives have a fitted effect of over 65% in size; note: potency is the fitted concentration of half-maximal effect
Sequence of Dual specificity protein kinase CLK4 (Homo sapiens) (Q9HAZ1 whole entry, looked up): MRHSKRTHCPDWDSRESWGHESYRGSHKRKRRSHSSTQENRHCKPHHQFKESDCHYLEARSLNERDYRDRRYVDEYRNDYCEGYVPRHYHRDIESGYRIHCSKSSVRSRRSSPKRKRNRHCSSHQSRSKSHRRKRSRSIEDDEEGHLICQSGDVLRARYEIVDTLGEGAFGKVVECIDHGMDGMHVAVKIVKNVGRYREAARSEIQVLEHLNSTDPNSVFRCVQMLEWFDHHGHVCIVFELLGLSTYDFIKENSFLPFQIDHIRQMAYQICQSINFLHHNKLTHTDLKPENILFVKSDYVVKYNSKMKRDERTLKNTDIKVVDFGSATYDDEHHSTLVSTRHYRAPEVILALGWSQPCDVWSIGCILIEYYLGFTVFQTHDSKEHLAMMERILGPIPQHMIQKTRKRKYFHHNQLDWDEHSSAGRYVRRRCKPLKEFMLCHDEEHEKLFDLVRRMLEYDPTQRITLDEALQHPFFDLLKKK
How it was run: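 Recombinant human Clk4 (25 nM) phosphorylated RS repeat peptide (100 uM) with 1 uM ATP in Tris pH 7.5/MgCl2/EGTA/DTT/Triton buffer for 4.5 h at room temperature. Residual ATP was quantified by Kinase-Glo luciferase luminescence.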

[12] = biological target: Dual specificity protein kinase CLK4 (Homo sapiens) (UniProt Q9HAZ1); test: qHTS Assay for Inhibitors of CDC-like Kinase 4 (ADP-Glo Assay) (AID 1771); conditions: recombinant CLK4, ADP-Glo luminescence; series mostly up to 80 µM; note: nearly all actives have a fitted effect of over 70% in size; note: potency is the fitted concentration of half-maximal effect
How it was run: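 Compounds are pin-transferred onto substrate mix (100 uM RS peptide, 1 uM ATP), then 25 nM Clk4 is added. After 1 hr at room temperature, ADP-Glo reagent runs 45 min, detection reagent 30 min, then luminescence is read.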

[13] = biological target: Dual specificity protein kinase CLK4 (Homo sapiens) (UniProt Q9HAZ1); test: qHTS Assay for Inhibitors of CDC-like Kinase 4 (ADP-FP Assay) (AID 1795); conditions: Transcreener ADP fluorescence polarization; series mostly up to 50 µM; note: nearly all actives have a fitted effect of over 60% in size; note: potency is the fitted concentration of half-maximal effect
How it was run: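 Recombinant human Clk4 (6.25 nM) phosphorylated RS repeat peptide (100 uM) with 1 uM ATP in Tris pH 7.5/MgCl2/EGTA/DTT/Triton buffer for one hour. ADP was quantified by Transcreener competitive fluorescence polarization against an ADP calibration curve.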

[14] = biological target: Ubiquitin carboxyl-terminal hydrolase 1 (Homo sapiens) (UniProt O94782); test: Inhibitors of USP1/UAF1: Pilot qHTS (AID 504865); conditions: purified USP1/UAF1, Ub-rhodamine cleavage fluorescence; series mostly up to 54.9 µM;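 note: rhodamine fluorescence freed from ubiquitin-rhodamine substrate followed over time; top concentration of the series differs between compounds; % is set by controls: 0 for no effect and ±100 for the full control effect; nearly all actives have a fitted effect of over 35% in size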
Sequence of Ubiquitin carboxyl-terminal hydrolase 1 (Homo sapiens) (O94782 whole entry, looked up): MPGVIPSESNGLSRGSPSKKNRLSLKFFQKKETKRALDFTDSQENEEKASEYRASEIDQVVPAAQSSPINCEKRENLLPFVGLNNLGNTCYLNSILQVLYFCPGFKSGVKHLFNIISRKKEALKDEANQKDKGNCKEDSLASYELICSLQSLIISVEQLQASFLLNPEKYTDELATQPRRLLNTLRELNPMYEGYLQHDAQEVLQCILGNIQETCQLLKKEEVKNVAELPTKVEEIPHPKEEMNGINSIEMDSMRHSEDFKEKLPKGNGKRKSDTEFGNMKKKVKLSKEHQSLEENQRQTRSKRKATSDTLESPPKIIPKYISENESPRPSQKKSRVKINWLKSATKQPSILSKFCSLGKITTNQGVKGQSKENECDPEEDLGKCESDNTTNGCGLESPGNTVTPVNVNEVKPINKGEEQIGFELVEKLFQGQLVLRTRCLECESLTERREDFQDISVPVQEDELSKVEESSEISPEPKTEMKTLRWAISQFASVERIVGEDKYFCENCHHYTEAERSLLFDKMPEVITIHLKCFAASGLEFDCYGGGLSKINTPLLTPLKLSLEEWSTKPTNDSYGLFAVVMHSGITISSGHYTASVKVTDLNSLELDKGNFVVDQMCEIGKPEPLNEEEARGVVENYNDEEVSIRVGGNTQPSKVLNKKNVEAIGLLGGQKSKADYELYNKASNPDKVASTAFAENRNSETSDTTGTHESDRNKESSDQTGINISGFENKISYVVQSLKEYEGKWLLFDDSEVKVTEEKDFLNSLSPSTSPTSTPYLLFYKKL
How it was run: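 USP1/UAF1 complex (1nM) preincubated with compound 15 min at room temperature, then Ub-Rho substrate (150nM final) added. Fluorescence read kinetically at 480/540 nm, 6 reads every 60 seconds. Buffer: 50mM HEPES pH 7.8, 0.5mM EDTA, 0.1 mg/ml BSA, 1mM TCEP, 0.01% Tween-20.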

[15] = Primary qHTS for small molecule stabilizers of the endoplasmic reticulum resident proteome: Secreted ER Calcium Modulated Protein (SERCaMP) assay (AID 1508630); conditions: SH-SY5Y GLuc-SERCaMP (Gaussia luciferase released on ER calcium loss) secretion, thapsigargin, luminescence; series mostly up to 38.4 µM; note: % is set by controls: 0 for no effect and ±100 for the full control effect
How it was run: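 The SH-SY5Y reporter protocol was run at 3 concentrations up to 38.3 uM (primary) or 11 concentrations (follow-up): 16 h compound, 100 nM thapsigargin for 4 h, then extracellular luciferase luminescence.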

[16] = Stat Signaling Pathway (AID 446; active = well fitted curve in either direction with a large enough effect, not every such curve was filed as active); conditions: ME-180 (cervical carcinoma) SIE beta-lactamase reporter, IL-6 stimulated, 5 h; at 7.69 µM (top of the series) unless noted
How it was run: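 Emission at 460 and 530 nm (excitation 405 nm) reports SIE-controlled beta-lactamase in ME-180 cells. Cells received compound with 40 pM IL-6 for 5 hrs at 37 C; data scaled between 300 pM IL-6 and 125 nM JAK-inhibitor controls.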

[17] = biological target: Cytochrome P450 3A4 (Homo sapiens) (UniProt P08684); test: qHTS Assay for Inhibitors and Substrates of Cytochrome P450 3A4 (AID 884); conditions: recombinant CYP3A4, Luciferin-PPXE luminescence; series mostly up to 57.1 µM; note: potency is the fitted concentration of half-maximal effect; nearly all actives have a fitted effect of over 50% in size
How it was run: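 Luminescent readout of luciferin produced by CYP3A4 (20 nM) dealkylation of Luciferin-PPXE, 25 uM (its KM). NADPH-driven reaction ran 60 min at RT after 10 min compound preincubation; data scaled to 57 uM ketoconazole as 100% inhibition.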

[18] = biological target: Cytochrome P450 2C9 (Homo sapiens) (UniProt P11712); test: qHTS Assay for Inhibitors and Substrates of Cytochrome P450 2C9 (AID 883); conditions: recombinant CYP2C9, luciferin-H luminescence, 60 min; series mostly up to 57.1 µM; note: potency is the fitted concentration of half-maximal effect; nearly all actives have a fitted effect of over 60% in size
Sequence of Cytochrome P450 2C9 (Homo sapiens) (P11712 whole entry, looked up): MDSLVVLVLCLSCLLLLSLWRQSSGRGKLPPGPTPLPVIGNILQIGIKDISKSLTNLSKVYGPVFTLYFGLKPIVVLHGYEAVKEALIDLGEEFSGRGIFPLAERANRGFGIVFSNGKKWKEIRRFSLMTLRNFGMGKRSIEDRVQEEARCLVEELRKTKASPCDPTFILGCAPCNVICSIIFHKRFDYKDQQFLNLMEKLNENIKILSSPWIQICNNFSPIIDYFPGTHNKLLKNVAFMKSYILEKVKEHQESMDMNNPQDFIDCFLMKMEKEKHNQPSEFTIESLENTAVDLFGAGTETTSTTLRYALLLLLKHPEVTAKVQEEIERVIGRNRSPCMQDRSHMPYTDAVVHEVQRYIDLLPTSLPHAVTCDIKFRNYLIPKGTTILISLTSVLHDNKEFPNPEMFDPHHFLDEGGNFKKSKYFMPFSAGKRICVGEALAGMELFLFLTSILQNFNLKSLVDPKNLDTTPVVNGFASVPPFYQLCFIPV
How it was run: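 CYP2C9 deoxyluciferin hydroxylation, 37C, 60 min with NADPH regeneration; 10nM enzyme, 100uM Luciferin-H (KM). Glo detection reagent stopped reaction; luminescence normalized to sulphaphenazole (57uM) full inhibition.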

[19] = biological target: Cytochrome P450 2C19 (Homo sapiens) (UniProt P33261); test: qHTS Assay for Inhibitors and Substrates of Cytochrome P450 2C19 (AID 899); conditions: recombinant CYP2C19, luciferin-H EGE luminescence; series mostly up to 57.1 µM; note: potency is the fitted concentration of half-maximal effect; nearly all actives have a fitted effect of over 60% in size
How it was run: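 In 50mM KPO4, the reaction held 5nM enzyme and KM-level (10uM) Luciferin-H EGE; it ran 60 min at 37C after NADPH regeneration and a 10 min compound preincubation. Luminescence values were scaled to 57uM ketoconazole as complete inhibition.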

[20] = measured here: cell count channel max response
[21] = measured here: lipid channel max response

O=c1c(-c2cccs2)nc2cnc(N3CCOCC3)nc2n1Cc1cccs1
inactive: Potency [1] > 11.4 µM | activity change, negative = inhibition [2] 15.1% | activity change, negative = inhibition [4] -8.44% | Potency [5] > 9.22 µM | Potency [6] > 46 µM | outcome [7] | Potency [8] | Potency [9] | activity change, negative = inhibition [10] -15.7% | Potency [11] | Potency [12] | Potency [13] | Potency [14] | Potency [15]
0.532%: max response [10, 21]
22.5%: max response [10, 20]
active: Potency [3] 15.8 µM

Cc1noc(C)c1-c1ccc2ncnc(Nc3ccc(F)cc3)c2c1
active: Potency [3] 3.98 µM | Potency [11] 4.47 µM | Potency [12] 6.31 µM | Potency [13] 3.16 µM
inactive: Potency [1] > 11.4 µM | activity change, negative = inhibition [2] -20.2% | activity, negative = inhibition [16] -24.6% | Potency [5] > 46 µM | Potency [6] > 46 µM | outcome [7] | Potency [8] | Potency [9] | activity change, negative = inhibition [10] 6.07% | Potency [14] | Potency [15]
29.1%: max response [10, 21]
23.8%: max response [10, 20]

Cc1noc(C)c1-c1cncnc1N(C)Cc1ccco1
13.2%: max response [10, 21]
11.5%: max response [10, 20]
active: Potency [17] 3.16 µM
inactive: Potency [1] > 11.4 µM | activity change, negative = inhibition [2] 1.41% | Potency [3] | activity change, negative = inhibition [4] -7.22% | activity, negative = inhibition [16] -0.77% | Potency [5] > 46 µM | outcome [7] | Potency [8] | Potency [9] | activity change, negative = inhibition [10] 4.24% | Potency [11] | Potency [12] | Potency [13] | Potency [14] | Potency [15]

COc1cccc(-c2nc(NCc3ccccc3)c3ccccc3n2)c1
inactive: Potency [1] > 11.4 µM | activity change, negative = inhibition [2] -17.6% | activity change, negative = inhibition [4] 0.742% | activity, negative = inhibition [16] -12.9% | Potency [6] > 46 µM | outcome [7] | Potency [9] | activity change, negative = inhibition [10] -4.54% | Potency [14] | Potency [15]
2.86%: max response [10, 21]
active: Potency [3] 3.16 µM | Potency [18] 1.26 µM | Potency [19] 3.98 µM | Potency [11] 6.31 µM | Potency [12] 6.31 µM | Potency [13] 2.24 µM
10.5%: max response [10, 20]

COc1ccc(Oc2ncc3nc(-c4cn(C)c5ccccc45)c(=O)n(C4CC4)c3n2)cc1
3.07%: max response [10, 21]
3.6%: max response [10, 20]
inactive: Potency [1] > 11.4 µM | activity change, negative = inhibition [2] -4.88% | activity change, negative = inhibition [4] 9.91% | activity, negative = inhibition [16] 19% | Potency [6] > 46 µM | outcome [7] | Potency [8] | Potency [9] | activity change, negative = inhibition [10] 2.32% | Potency [11] | Potency [12] | Potency [13] | Potency [14] | Potency [15]
active: Potency [3] 12.6 µM
